Screens as filed in PubChem BioAssay.
CIT2 TOR yeast = modulators of TOR pathway CIT2-GFP in S. cerevisiae; S. cerevisiae CIT2-GFP strain, flow cytometry, 3 h; 100 means same as DMSO wells; GFP response vs DMSO, % at 10 µM; hit rate 0.065% among 320,000;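 active = GFP response relative to DMSO above a set limit, near the screen mean plus 3 SD, cut at about 150% in these data; inconclusive = Fewer than 70 cells measured for a yeast strain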;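 also: ratio of well median GFP fluorescence to mean of DMSO wells on the plate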
LAP4 TOR yeast = yeast TOR pathway LAP4-GFP modulation. S. cerevisiae LAP4-GFP multiplex, flow cytometry GFP, 3 h; median GFP as percent of DMSO wells. hit rate 0.34% among 320,000. GFP response vs DMSO, % at 10 µM. AID 2023;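 active = GFP response vs DMSO above a set limit, about the screen mean plus 3 SD, cut at about 150% in these data; inconclusive = under 70 cell events counted for the yeast strain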
MEP2-GFP yeast = alters MEP2-GFP fluorescence in TOR pathway yeast screen | GFP response vs DMSO, % at 10 µM | S. cerevisiae MEP2-GFP strain, flow cytometry GFP, 3 h; 100% = DMSO control level | hit rate 0.51% among 330,000 | AID 2016;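 active = GFP response versus DMSO above a set limit, roughly screen mean plus 3 SD, cut at about 180% in these data; inconclusive = fewer than 70 cells counted for a yeast strain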;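 also: median GFP fluorescence of the barcode-gated MEP2-GFP cells per well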
AGP1 TOR yeast = modulators of TOR pathway AGP1-GFP in S. cerevisiae; S. cerevisiae AGP1-GFP multiplex flow cytometry, 3 h; GFP as percent of DMSO wells; GFP response vs DMSO, % at 10 µM; hit rate 0.02% among 320,000; AID 2066;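 active = GFP response relative to DMSO above a set limit, near screen average plus 3 SD, cut at about 150% in these data; inconclusive = fewer than 70 cells counted for the yeast strain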;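 also: median GFP channel fluorescence of the gated AGP1 strain per well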
RPL19A TOR yeast = alters RPL19A-GFP fluorescence in TOR pathway yeast screen; AID 2025; percent response vs DMSO, % at 10 µM; hit rate 0.3% among 330,000; S. cerevisiae RPL19A-GFP strain, flow cytometry, 3 h; hits give low values;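 active = percent response vs DMSO below 50%; inconclusive = fewer than 70 events counted for the yeast strain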;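 also: median channel GFP fluorescence of the barcoded RPL19A-GFP strain; lower means less RPL19A-GFP as with rapamycin TOR inhibition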
VLA-4 inh = inhibition in a human VLA-4 binding assay; hit rate 0.2% among 330,000; P13612; VLA-4 expressing cells, ligand binding flow cytometry; inhibition, % (about 7 µM as worked out from the volumes in the protocol); in the data active = inhibition above about 50%
Target sequence (P13612 whole entry, looked up): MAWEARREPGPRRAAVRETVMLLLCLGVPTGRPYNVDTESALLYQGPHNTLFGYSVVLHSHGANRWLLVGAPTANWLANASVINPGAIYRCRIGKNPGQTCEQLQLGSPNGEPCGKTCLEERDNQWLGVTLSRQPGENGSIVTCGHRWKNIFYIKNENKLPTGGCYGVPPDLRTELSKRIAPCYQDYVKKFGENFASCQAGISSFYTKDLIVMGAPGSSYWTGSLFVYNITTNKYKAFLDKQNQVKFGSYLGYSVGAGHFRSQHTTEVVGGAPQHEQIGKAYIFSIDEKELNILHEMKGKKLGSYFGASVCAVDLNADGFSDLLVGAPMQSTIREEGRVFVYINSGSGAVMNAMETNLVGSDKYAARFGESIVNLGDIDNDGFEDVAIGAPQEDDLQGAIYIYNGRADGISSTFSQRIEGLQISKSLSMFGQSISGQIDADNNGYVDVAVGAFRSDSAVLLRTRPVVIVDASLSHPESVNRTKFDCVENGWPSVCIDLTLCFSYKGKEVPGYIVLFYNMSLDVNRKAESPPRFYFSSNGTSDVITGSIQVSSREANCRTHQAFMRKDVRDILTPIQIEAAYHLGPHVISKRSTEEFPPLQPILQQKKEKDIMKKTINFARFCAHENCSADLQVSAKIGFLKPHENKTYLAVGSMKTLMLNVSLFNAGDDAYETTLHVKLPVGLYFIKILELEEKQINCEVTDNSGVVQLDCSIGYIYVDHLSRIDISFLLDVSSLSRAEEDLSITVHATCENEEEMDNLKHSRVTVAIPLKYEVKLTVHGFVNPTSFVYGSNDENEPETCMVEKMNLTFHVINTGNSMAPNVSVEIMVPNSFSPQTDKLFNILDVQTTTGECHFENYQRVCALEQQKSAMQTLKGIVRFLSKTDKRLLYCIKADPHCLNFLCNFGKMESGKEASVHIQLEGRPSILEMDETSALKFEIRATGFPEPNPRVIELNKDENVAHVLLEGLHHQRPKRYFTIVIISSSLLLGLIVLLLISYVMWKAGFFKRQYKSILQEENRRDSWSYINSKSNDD
VLA-4 mod pick = confirmation of allosteric modulators of human VLA-4 integrin; shares compounds with VLA-4 inh; U937 cells, HUTS-21 LIBS mAb binding, flow cytometry; LDV ligand present at threefold Kd; inhibition, % at 6.7 µM; hit rate 2% among 1,300; in the data active = inhibition above about 40%
Of the large screens only hits and unclear results are named; the others gave an inactive call (follow-up assays come after a bar, where shown). Shown are actives, neighbours in structure and some others; about 1.1% of the full set was active somewhere.

Fc1ccc(-n2nnc(-c3ncc[nH]3)n2)cc1	none
Cc1[nH]c(-c2ccc(F)cc2)cc1C(=O)N1CCN(c2cccc(Cl)c2)CC1	none
O=C(Nc1ccc(Cn2ccnc2)cc1)c1cccc(C(F)(F)F)c1	none
Cc1c(NC(=O)c2c(F)c(F)c(F)c(F)c2F)c(=O)n(-c2ccccc2)n1C	none (no result: CIT2 TOR yeast) | VLA-4 mod pick inactive
COc1ccc(S(=O)(=O)N(C)CC(=O)NCc2ccccc2)cc1OC	none | VLA-4 mod pick inactive
CCc1nc(SCC(=O)Nc2cc(OC)ccc2OC)c2c(C)c(C)sc2n1	none
CN1CCN(CCCNC(=O)c2ccc(/C=C3\Oc4ccccc4N(Cc4ccccc4F)C3=O)cc2)CC1	none
NC(=O)[C@H]1CC2(CC(c3cccc(NC(=O)[C@H]4CCC(=O)N4)c3)=NO2)CN1C(=O)c1ccccc1 (stereo partly drawn)	VLA-4 inh 51 | VLA-4 mod pick inactive
COc1ccccc1C(=O)Nc1nnc(S(=O)(=O)N(C)Cc2ccccc2)s1	none
COC(=O)c1ccc(CNC(=O)CN(CCC(C)C)S(=O)(=O)c2ccc3c(c2)OCCO3)cc1	none
CCOc1ccccc1C1CC(=O)Nc2cc(OC)c(OC)c(OC)c21 (stereo not drawn)	none | VLA-4 mod pick inactive
CCOCCCNc1nc(C(F)(F)F)nc2c1nnn2Cc1ccccc1Cl	none
Cc1c(NC(=O)c2ccco2)c(=O)n(-c2ccccc2)n1C	none
Cc1c(NC(=O)c2cc3ccccc3c(=O)s2)c(=O)n(-c2ccccc2)n1C	VLA-4 inh 53 | VLA-4 mod pick inactive
CCOc1ccc2[nH]c(C(=O)N/N=C/c3ccc(OC)cc3)cc2c1	VLA-4 inh 55.6 | VLA-4 mod pick inactive
Cc1c(NC(=O)CN2CCN(C(=O)c3ccco3)CC2)c(=O)n(-c2ccccc2)n1C	none | VLA-4 mod pick inactive
CC1CCCN(C(=O)c2ccc3c(c2)OCCO3)C1 (stereo not drawn)	VLA-4 inh 50 | VLA-4 mod pick inactive
OC[C@H]1O[C@@H](n2cnc3c(NC4CCCC4)ncnc32)[C@H](O)[C@@H]1O	none | VLA-4 mod pick inactive
Cc1nn(CC(=O)Nc2ccc(C(=O)N(C)C)cc2)c(=O)c2ccccc12	VLA-4 inh 51.4 | VLA-4 mod pick inactive
Cc1c(-c2ccc(Cl)cc2Cl)nc2ccccc2c1C(=O)NCCN1CCOCC1	none
Cc1ccc(N2CC(C(=O)Nc3cccc(C(=O)NC4CC4)c3)CC2=O)cc1 (stereo not drawn)	none
COc1ccc(N(CC(=O)Nc2cccc(OC)c2)S(=O)(=O)c2c(C)nn(C)c2C)cc1	none | VLA-4 mod pick inactive
Cc1ccccc1NC(=O)C1CCCN(S(=O)(=O)c2ccc3c(c2)C(C)(C)C(=O)N3C)C1 (stereo not drawn)	none
CCCC[C@@H]1C=C(C(=O)O)[C@H](c2ccc(Cl)cc2)N1S(=O)(=O)c1ccc(C)cc1	none | VLA-4 mod pick inactive
O=C(CCC(=O)Nc1ccc(F)cc1)N/N=C/c1cccc(Br)c1	none
O=C1CCN(CCc2ccccc2)CCN1[C@H](CO)Cc1ccccc1	none
CCOc1ccc(NC(=O)CN(C)C(=O)Cn2c(=O)oc3ccccc32)cc1OCC	none
CNc1nc(N(C)C)nc(N(C)C)n1	VLA-4 inh 58.5 | VLA-4 mod pick inactive
COc1ccc(CC(=O)NNC(=O)CSc2ccc(C)cc2)cc1	VLA-4 inh 53.1 | VLA-4 mod pick inactive
Cc1nc2ccccc2n1/N=C/c1ccc([N+](=O)[O-])s1	none
CCNC(=O)COC(=O)c1cc(S(=O)(=O)N2CCCc3ccccc32)ccc1Cl	none | VLA-4 mod pick inactive
Cc1c(NC(=O)c2ccccc2)c(=O)n(-c2ccccc2)n1C	none (no result: AGP1 TOR yeast)
CCOC(=O)N1CCC(NC(=O)C2CCCN(S(=O)(=O)c3ccc4c(c3)oc(=O)n4C)C2)CC1 (stereo not drawn)	none
CC(C)C(=O)Nc1nnc(S(=O)(=O)N2CCCc3ccccc32)s1	VLA-4 inh 51 | VLA-4 mod pick inactive
Cc1ccc(C(=O)c2ccc([N+](=O)[O-])cc2)cc1	none
CN(CC(=O)Nc1ccc(F)cc1)C(=O)COC(=O)c1cc(S(=O)(=O)N(C)C)ccc1N1CCCC1	none
Cc1cc(C)cc(N(CC(=O)N2CCc3ccccc32)S(=O)(=O)c2c(C)noc2C)c1	none | VLA-4 mod pick inactive
C=CC[n+]1c(C)csc1Nc1cccc(Br)c1	none
C/C(=N\NC(=O)c1ccccc1)c1ccc2c(c1)OCO2	VLA-4 inh 71.3 | VLA-4 mod pick inactive
O=C1OC(c2ccc(F)cc2)=N/C1=C\C=C/c1ccccc1	none | VLA-4 mod pick inactive
COc1cccc(-c2cc(C(=O)N3CCN(c4ncccn4)CC3)c3ccccc3n2)c1	none
O=C(CNC(=O)c1cccc(OC(F)F)c1)OCc1cc(=O)n2cc(Br)ccc2n1	none
COc1cc(NC(=O)COC(=O)CNC(=O)C2CCCCC2)cc(OC)c1	none
COc1ccc(-c2csc(Nc3ncccc3C)n2)cc1	LAP4 TOR yeast 151.1, VLA-4 inh 92.2 (no result: AGP1 TOR yeast) | VLA-4 mod pick inactive
C=CCN(CC=C)C(=S)NC(=O)c1ccc(OC)cc1	VLA-4 inh 52.5 | VLA-4 mod pick inactive
O=C1/C(=C/c2cccs2)SC(=S)N1CCC(=O)N1CCCCC1CCO (stereo not drawn)	none
Nc1ncnc(Nc2ccccc2)n1	VLA-4 inh 54.5 | VLA-4 mod pick inactive
Cc1noc(C)c1CSc1ncnc2sc3c(c12)CCCCC3	none | VLA-4 mod pick inactive
COc1ccc(C(=O)N(CCc2ccccc2)Cc2ccccc2)c(OC)n1	none | VLA-4 mod pick inactive
CNC(=O)C(=O)Nc1c(C)cc(C)cc1C	none | VLA-4 mod pick inactive
CC(NC(=O)NC1CCCCC1)c1ccc2c(c1)OCO2 (stereo not drawn)	none | VLA-4 mod pick inactive
COc1ccc(N(CC(=O)Nc2ccc(F)c(F)c2)S(=O)(=O)c2c(C)n[nH]c2C)cc1	none | VLA-4 mod pick inactive
CCN1CCN(C2=C(NS(=O)(=O)c3ccc(Br)cc3)C(=O)c3ccccc3C2=O)CC1	none
COc1ccc(C)cc1NC(=O)Cn1c(=O)oc2ccccc21	none | VLA-4 mod pick inactive
COc1cc(OC)c(NC(=O)CN(C)S(=O)(=O)c2ccc3[nH]c(=O)oc3c2)cc1Cl	none
CC(=O)c1c(C)[nH]c(C(=O)NCc2ccccc2Cl)c1C	none
CN(CC(=O)Nc1ccccc1C(F)(F)F)C(=O)Cn1c(=O)oc2ccccc21	none | VLA-4 mod pick inactive
O=C(c1cc(-c2ccccc2Cl)nc2ccc(Br)cc12)N1CCN(c2ccccn2)CC1	none
CCOc1cnn(-c2ccccc2)c(=O)c1Cl	none | VLA-4 mod pick inactive
COc1ccc(CNCCNC(=O)c2cccs2)cc1OC	VLA-4 inh 65 | VLA-4 mod pick inactive
Cc1cc(C(=O)N/N=C/c2ccc([N+](=O)[O-])o2)c(C)o1	none
C=CCn1c(Cc2ccccc2)nc2c(cnn2-c2ccccc2)c1=O	none
